Source: PubChem
Most compounds without a hit are left out; they make up all but 10% or so of the library.
FLuc inh = blocks purified firefly luciferase enzyme activity | Potency, µM (titrated, usually from 115 µM), usual class: inhibitors | 2.5% of 76,000 active | purified P. pyralis luciferase, luminescence, biochemical; also: % is scaled to controls: 0 for no effect and ±100 for the full control effect; nearly all actives have a fitted effect of over 65% in size
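Cell-free enzyme assay, 10nM P. pyralis luciferase, luciferin and ATP each at 10uM. Inhibition profiled over a 6-point titration, read as luminescence.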
HEK293 tox = cytotoxic compounds in HEK 293 cells. HEK 293 viability, ATP luminescence (CellTiter-Glo), 48-72 h. Potency, µM (top dose mostly 115 µM), for inactives: at the highest dose activity change, negative = cytotoxicity, most hits filed as inhibitors. 6.6% of 94,000 active. AID 1345083; also: % is scaled to controls: 0 for no effect and ±100 for the full control effect; nearly all actives have a fitted effect of over 60% in size
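CellTiter-Glo luminescence (cellular ATP) was read after 48 or 72 hr of compound exposure at 37 degree Celsius. Cells were HEK 293 plated at 250 cells/well.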
NIH3T3 tox = cytotoxic compounds in NIH 3T3 cells; NIH 3T3 viability, CellTiter-Glo ATP luminescence, 48-72 h; Potency, µM (top dose mostly 96.7 µM), without a hit: at the highest dose activity change, negative = cytotoxicity, actives largely listed as inhibitors; 4.3% of 94,000 active; AID 1345082; also: % is scaled to controls: 0 for no effect and ±100 for the full control effect; nearly all actives have a fitted effect of over 55% in size
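NIH 3T3 cells at 400 cells/well received 23 nL of compound by pintool and were incubated 48 or 72 h at 37 °C. Viability was read as ATP-coupled CellTiter-Glo luminescence.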
GPT2 inh = blocks human glutamate pyruvate transaminase 2. Recombinant GPT2, coupled pyruvate oxidase/HRP Amplex Red fluorescence. Potency, µM (titrated, usually from 57.7 µM), for inactives: at the top dose activity change, negative = inhibition, actives largely listed as inhibitors. 0.25% of 100,000 active. AID 1671188; also: % is scaled to controls: 0 for no effect and ±100 for the full control effect; nearly all actives have a fitted effect of over 60% in size
Target sequence (Q8TD30 whole entry, looked up): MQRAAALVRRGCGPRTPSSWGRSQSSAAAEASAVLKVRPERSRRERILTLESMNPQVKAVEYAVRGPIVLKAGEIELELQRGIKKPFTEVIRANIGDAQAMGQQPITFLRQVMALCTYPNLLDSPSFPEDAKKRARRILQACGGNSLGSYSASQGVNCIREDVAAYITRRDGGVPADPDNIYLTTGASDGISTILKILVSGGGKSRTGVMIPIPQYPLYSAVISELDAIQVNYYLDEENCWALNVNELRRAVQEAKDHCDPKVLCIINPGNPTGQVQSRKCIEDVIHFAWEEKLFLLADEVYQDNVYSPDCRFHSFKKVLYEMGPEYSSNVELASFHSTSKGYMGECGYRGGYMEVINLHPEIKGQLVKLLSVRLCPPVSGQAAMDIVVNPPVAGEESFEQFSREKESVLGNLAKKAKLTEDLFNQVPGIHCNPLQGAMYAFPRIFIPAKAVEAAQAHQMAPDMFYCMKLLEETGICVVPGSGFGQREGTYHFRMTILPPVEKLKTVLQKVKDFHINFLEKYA
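GPT2 10ng/uL, a-KG 250uM, L-Ala 2mM, HEPES pH7.5 + 0.0001% Tween; 30 min RT. Then Amplex mix (PO/HRP/ThPP), 30 min RT dark, fluorescence. AOA 50uM used as positive control.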
hNpr1 antagonist = antagonists of human natriuretic peptide receptor Npr1; AID 1347048; HEK293 hNpr1 GloSensor cGMP, ANP-stimulated luminescence; Potency, µM (top dose mostly 46.3 µM), for the others: top-dose activity change, negative = inhibition, actives largely listed as inhibitors; 1.6% of 76,000 active; calls by dose curve; also: % is scaled to controls: 0 for no effect and ±100 for the full control effect; nearly all actives have a fitted effect of over 60% in size
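Compound pre-incubated 30 min at room temperature on GloSensor-loaded HEK293 cells stably carrying hNpr1 and the pGS-40F cGMP biosensor. Stimulation uses hNppA at 0.1 nM final; luminescence is taken at baseline and 20 min post-agonist.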
Npr1 antag conf = confirmation of human Npr1 natriuretic peptide receptor antagonists; shares compounds with hNpr1 antagonist; HEK293 hNpr1 cGMP GloSensor luminescence, ANP-stimulated; Potency, µM (highest dose often 57.6 µM), for inactives: at the highest dose activity change, negative = inhibition, most hits filed as inhibitors; 76% of 1,400 active; AID 1347044; calls by dose curve; also: nearly all actives have a fitted effect of over 70% in size
Npr2 selectivity = antagonizes human Npr2, subtype selectivity check | shares compounds with hNpr1 antagonist | HEK293 hNpr2 GloSensor cGMP luminescence, CNP-stimulated | Potency, µM (series often up to 57.6 µM), without a hit: at the top dose activity change, negative = inhibition, most hits filed as inhibitors | 67% of 1,400 active | AID 1347046; calls by dose curve; also: nearly all actives have a fitted effect of over 70% in size
FLuc inh counter = counter-screen for Npr1 antagonists: firefly luciferase inhibitors. shares compounds with hNpr1 antagonist. purified FLuc enzyme, luminescence, Km substrate. Potency, µM (top dose mostly 57.6 µM), for inactives: at the highest dose activity change, negative = inhibition, most hits filed as inhibitors. 0.7% of 1,400 active; also: 0% is about no effect
GloSensor ctrl = counter-screen for Npr1 antagonists: GloSensor control cell line; shares compounds with hNpr1 antagonist; HEK293 GloSensor cGMP, SNP-stimulated, luminescence; Potency, µM (series often up to 57.6 µM), inactives show at the highest dose activity change, negative = inhibition, usual class: inhibitors; 69% of 1,400 active; AID 1347051; calls by dose curve; also: % is scaled to controls: 0 for no effect and ±100 for the full control effect; nearly all actives have a fitted effect of over 70% in size
* marks the source's active call; other numbers are inactive results; i = inactive; ? = inconclusive; · = not tested or not shown; [ ] = remark or other dose. Unless noted, calls follow the shape of the dose curve; as a rule, active = well fitted curve in the direction sought with a large enough effect; inconclusive = small, poorly fitted or top-dose-only effect, or another doubt; inactive = no such curve, though single readings can be large; an effect the other way counts as inactive or inconclusive. Potency is read from the fitted curve at half-maximal effect.

SMILES	FLuc inh	HEK293 tox	NIH3T3 tox	GPT2 inh	hNpr1 antagonist	Npr1 antag conf	Npr2 selectivity	FLuc inh counter	GloSensor ctrl
Cc1ccc(S(=O)(=O)N2CCCC(CCC(=O)N3CCCCC3)C2)cc1 (centres undefined)	i	?	?	i	13µM*	?	?	1%	?
Cc1cc2nc3n(c(=O)c2n1CC(=O)Nc1ccccc1F)CCCCC3	i	7%	i	i	-3%	·	·	·	·
CCOc1ccc(C(=O)N2CCC(Cc3nc(-c4ccc(F)cc4)no3)CC2)cc1OCC	i	?	40µM*	-3%	4µM*	3.9µM*	6.1µM*	2%	4.8µM*
Cc1ccc2nc3n(c2c1)[C@@H](CNCc1ccc(C#N)cc1)COC3	i	?	?	-2%[88.5 µM]	-21%[70.6 µM]	·	·	·	·
CC1=NS(=O)(=O)N(C)C=C1C(=O)OCc1nc(-c2ccc(F)cc2)no1	i	?	-30%	2%	11µM*	22µM*	22µM*	-5%	22µM*
Cc1nn(-c2ccccc2)c2c1C(C1CC1)N(C1CN(C(=O)c3ccncc3)C1)C2=O (centres undefined)	·	4%	-1%	·	·	·	·	·	·
COc1ccc(CC(=O)NC2CCCN(c3cc(-c4ccc(Cl)cc4)[nH]n3)C2)cc1OC (centres undefined)	i	22µM*	?	-19%	11µM*	24µM*	15µM*	1%	24µM*
O=C(Cc1ccccc1F)N1CC(Oc2ccc(-c3noc(-c4cccnc4)n3)cc2)C1	i	-43%	-2%	-12%	-29%	22µM*	22µM*	-14%	22µM*
Cn1cc(CC(=O)N2CCCc3ncc(C(=O)Nc4cccc(Cl)c4)cc32)c2ccccc21	i	?	?	2%	-24%	-30%	-28%	-1%	-23%
COc1ccc(C(=O)Nc2ccc(-c3noc([C@@H]4CCCN4Cc4ccccc4C)n3)cn2)cc1	i	?	-50%	-13%	10µM*	7.7µM*	12µM*	-16%	9.7µM*
O=C(Nc1ccc(F)cc1)c1ccc2cc[nH]c2n1	·	?	?	2%[88.5 µM]	·	25µM*	31µM*	0.89µM*	25µM*
COc1ccc(NC(=O)C2CCc3nnc(CNC(=O)NC(C)(C)C)n32)cc1 (centres undefined)	·	2%	-17%	i	·	·	·	·	·
COc1ccc(CCC(=O)N2CCC[C@H]2c2nc(-c3ccccc3Cl)no2)cc1	i	?	?	i	13µM*	24µM*	?	-6%	27µM*
CCOc1ccc(C(=O)N2CCC[C@H]2c2nc(-c3ccc(OC)cc3)no2)cc1OCC	i	-13%	-16%	i	-11%	·	·	·	·
CC(=O)Oc1ccccc1C(=O)Nc1ccc2c(c1)CN(CCc1ccc(F)cc1)C(=O)C(C)O2 (centres undefined)	i	?	25µM*	i	16µM*	24µM*	24µM*	-7%	24µM*
O=C(c1ccccc1)N1CCC2(CC1)CC(=O)N(c1ccccc1)c1ccccc1O2	i	-16%	-2%	2%	22%	·	·	·	·
COc1ccc(CC(=O)NC2CCN(c3cc(-c4ccc(OC)cc4)[nH]n3)CC2)cc1	i	?	?	-16%	-25%	?	?	0%	-27%
COc1ccccc1CCC(=O)N1C[C@H](c2nc(-c3cccnc3)no2)[C@@H](C)C1	i	-38%	-32%	i	-5%	·	·	·	·
COc1cc(Nc2nc(-c3cccc(OC)c3OC)no2)cc(OC)c1OC	i	?	?	-38%	-23%	·	·	·	·
COc1ccc(NC(=O)N2C[C@@H]3C[C@H](C2)c2c(NC(=O)Nc4ccccc4)ccc(=O)n2C3)cc1	?	-16%	-17%	i	0%	·	·	·	·
COc1ccc(C(=O)N2CCC(Cc3nc(-c4ccccc4)no3)CC2)cc1F	i	?	?	i	3.2µM*	3.1µM*	3.1µM*	-17%	3.1µM*
CN1CCC(NC(=O)C2(C)CCCc3cnc(NCc4ccccc4)nc32)CC1 (centres undefined)	i	?	-28%[138 µM]	i	0%[70.6 µM]	·	·	·	·
O=C(c1cccc2[nH]ccc12)N1CCCC(n2cc(-c3nc(C4CC4)no3)nn2)C1 (centres undefined)	i	?	?	i	11µM*	27µM*	?	-1%	?
O=C(C[C@@H]1CCNC[C@@H]1Cc1cc(-c2ccccc2)on1)N1CCOCC1	i	-1%[172 µM]	-1%[174 µM]	i	1%[70.6 µM]	·	·	·	·
Cc1nn(C)cc1C(C)NC(=O)CN1CCCc2nc(-c3ccccc3)ncc2C1=O (centres undefined)	i	?	-25%	i	?	?	-29%	3%	-20%
O=C(NC1CCCc2c1[nH]c1ccc(Cl)cc21)c1ccncc1 (centres undefined)	i	22µM*	?	-1%	?	?	-30%	-4%	-27%
Cc1cc(C(=O)NC2CCN(C(=O)N3CC4CC(C3)[C@H]3CCCC(=O)N3C4)CC2)nn1C (some centres undefined)	i	-25%	?	i	-1%	·	·	·	·
COc1ccc(-c2nc(-c3c(C)noc3C)cc3c2cc(C)n3C)cn1	i	?	?	?	-12%[70.6 µM]	·	·	·	·
